Bioassay records: PubChem BioAssay, several laboratories
This is a sample that favours compounds with a hit; in the whole collection about 2.4% have one here.
HSP90 refold inh: HSP90 inhibitors, primary screen, cell lysate, luminescence; 290,000 compounds, 0.91% hits; Heat shock protein HSP 90 (rabbit reticulocyte lysate; luciferase refolding); Rabbit reticulocyte lysate, luciferase refolding luminescence, 3 h; AID 1789, 2009; inhibition, % at 5.6 µM;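 active means inhibition above the screen-wide mean plus 3 SD, computed separately per campaign, cut at about 16% in these data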;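 further: 0% = DMSO wells and 100% = 60 µM geldanamycin wells; inhibitors lower the luminescence because luciferase stays unfolded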
STAT3 blocker: IL-6 driven STAT3 reporter inhibitors, primary screen, U3A cells, luciferase, luminescence, MLSCN library | AID 862, 2007 | IL-6 STAT3-luciferase reporter; host cell line lacks STAT1 | inhibition, % at 5.5 µM | 190,000 compounds, 0.89% hits;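 active means inhibition above the mean inhibition across all screened compounds plus 3 SD, cut at about 44% in these data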;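 further: 0% = DMSO only wells and 100% = 100 µM nifuroxazide control wells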
STAT1 inh: STAT1 signaling inhibitors, primary screen, cell-based, HTS, luciferase reporter. 200,000 compounds, 0.35% hits. NIH 3T3 STAT1-luciferase reporter, IFN-gamma, luminescence. inhibition, % at 5.5 µM. AID 920, 2007;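 active means inhibition above a set limit, the mean inhibition across all tested compounds plus 3 SD, cut at about 34% in these data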;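 further: 0% = IFN-gamma with DMSO and 100% = IFN-gamma with 300 µM nifuroxazide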
HSF1 inhib: HSF1 inhibitors in luciferase reporter cells, primary screen, cell-based, NIH3T3, luminescence. NIH3T3-HGL HSE-luciferase, MG132-induced, luminescence 8 h; active compounds read low. 300,000 compounds, 0.77% hits. activity change, negative = inhibition, % at 7.5 µM (by protocol). AID 2098, 2009;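 active means more than half of replicate wells show activity change below -50%, luminescence cut by over half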;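 further: luciferase reports HSF-1 transcriptional activity via heat shock element; 0% = median of DMSO wells and -100% = zero luminescence signal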
C8 TRAIL sens: viability loss with TRAIL in NB7+C8 cells, primary screen, TRAIL sensitizer project, cell-based, ATPlite luminescence | inhibition (viability loss, TRAIL sensitization), % at 10 µM | 360,000 compounds, 1% hits | AID 624354, 2012;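 active means compounds causing at least 50% loss of cell viability in the single-dose screen, relative to plate controls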
PPC-1+TRAIL kill: compounds killing PPC-1 cancer cells with TRAIL present, primary screen, TRAIL potentiator project, ATPLite luminescence, uHTS; cell killing (% activity), % at 4 µM or 5 µM; AID 1443, 2008; PPC-1 cells + TRAIL, ATPLite viability luminescence; 220,000 compounds, 0.41% hits;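 active means cell killing above 50% in the first pass at 4 µM, then a duplicate retest at 5 µM averaging 50% or more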;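 further: plate controls were cells with TRAIL plus DMSO for no effect and medium-only wells lacking cells for full effect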
Numbers without * were called inactive; . = not tested or not shown.

SMILES	HSP90 refold inh	STAT3 blocker	STAT1 inh	HSF1 inhib	C8 TRAIL sens	PPC-1+TRAIL kill
O=C(Nc1cccc(Cl)c1)Nc1nnc([C@H]2C[C@H](O)[C@@H](CO)O2)s1	.	.	.	.	-27	.
COc1ccc(N2CCN(S(=O)(=O)CCNC(=O)c3cccs3)CC2)cc1	.	.	.	-8	-10	.
CCOC(=O)NC(=S)Nc1ccc(OC)cc1	-1	8	-14	1	-1	20
COC(=O)[C@@]12C[C@@H](CC(=O)N3CCCC3)C(=O)N(CCc3ccc(OC)c(OC)c3)C1=CCC(C)(C)C2	.	.	.	.	3	.
O=C(O)c1cc(-c2ccccc2)nc2ccccc12	5	3	1	-7	1	28
Cc1cc(C)cc(NS(=O)(=O)c2ccc3c(c2)c(=O)n(C)c(=O)n3C)c1	3	33	28	-10	80*	17
CC1=C(C(=O)Nc2ccc(CC(=O)NCc3ccc(OC(C)C)cc3)cc2)SCCO1	-5	.	.	-8	56*	.
O=C(NCCN1C(=O)S/C(=C\c2ccc(Cl)c([N+](=O)[O-])c2)C1=O)C1=COCCO1	.	.	.	6	55*	.
O=C(N/N=C/c1cccc([N+](=O)[O-])c1)c1cc(-c2ccc3c4c(cccc24)CC3)n[nH]1	1	-5	-8	9	-16	12
O=C(CCCC(=O)N(c1ccc2c(c1)OCCO2)C(C(=O)NC1CCCCC1)c1ccc(Cl)cc1)Nc1ccccn1 (stereo not given)	0	7	5	-66*	-5	16
O=C(COc1ccccc1Cl)Nc1ccc(Cl)cn1	-1	12	-52	59	50*	38
CN(C)S(=O)(=O)c1ccc(/C(O)=C2/C(=O)C(=O)N(Cc3cccnc3)C2c2cccs2)cc1 (stereo not given)	4	25	-10	-4	4	4
CC1(c2ccc3noc(-c4ccc(F)cc4)c3c2)OCCO1	1	10	-3	1	22	-2
CCCCC(=O)NC(c1ccccc1)c1ccc2cccnc2c1O (stereo not given)	16	.	.	-42	32	.
O=C(c1ccccc1)N1CCSc2sccc2C1=O	8	50*	37*	-44	8	17
COc1ccc(NC(=O)C2CCCN(S(=O)(=O)c3cccc4nonc34)C2)cc1OC (stereo not given)	-1	3	1	-2	-3	21
CCCCC(Sc1nc(N)c(NC(=O)c2ccc(OC)cc2)c(=O)[nH]1)C(=O)O (stereo not given)	-2	-13	1	26	-7	9
c1ccc(Nc2ccccn2)cc1	-6	15	-3	6	-6	18
C=CCSc1nnc(C)c(/C=C/Nc2ccc(Cl)cc2)n1	1	0	-7	11	-5	-12
CNC[C@@H](CC1CCCCC1)NC[C@H](CC(C)C)NCCc1cccc(C(F)(F)F)c1	-1	.	.	0	92*	.
O=C(CN1C(=O)c2ccccc2S1(=O)=O)c1ccccc1	6	65*	62*	.	29	20
O=C(N/N=C/c1ccncc1)c1ccccn1	2	.	.	1	0	.
O=C1c2ccccc2C(Nc2ccc3c(c2)OCCO3)N1Cc1ccc2c(c1)OCO2 (stereo not given)	9	-5	6	-64*	-10	10
CCOC(=O)c1sc(NC(=S)NC(=O)c2ccc(OC)cc2)nc1C	16*	.	.	4	1	.
CCCCCC(=O)N1CCCC(c2nc(-c3ccc(OC)cc3)no2)C1 (stereo not given)	-2	4	9	4	-6	16
SMILES	HSP90 refold inh	STAT3 blocker	STAT1 inh	HSF1 inhib	C8 TRAIL sens	PPC-1+TRAIL kill
Cc1ccc2c(c1)S/C(=C\c1cccc[n+]1C)N2CCO	-2	.	.	-7	10	.
Cc1ccc(NC(=S)c2nc3ccccc3[nH]2)c(C)c1	2	13	-77	26	73*	38
CC(C)N1CCc2c(sc(NC(=O)c3ccc([N+](=O)[O-])o3)c2C(N)=O)C1	5	.	.	64	52*	.
O=C1c2ccccc2C(Nc2ccc3c(c2)OCCO3)N1c1ccccn1 (stereo not given)	5	-2	5	-70*	-4	.
CCn1nc(C(=O)OCC(=O)c2cc(C)n(Cc3cccs3)c2C)c2ccccc2c1=O	33*	-4	-17	-17	21	-2
O=C1Nc2ccccc2N=C(c2ccccc2)C1N(C(=O)c1ccnc2ccccc12)c1ccccc1 (stereo not given)	.	.	.	.	-18	.
